Over roughly 18,000 sequences, “log2 normalized intensity” has its median near 0.36; the highest 2% begin near 7.3. For the sample, the highest values were picked, then their nearest neighbours and some sequences at random.

This test has as its target T1, HNF4alpha8 (COS-7 nuclear extract) (Homo sapiens, UniProt P41235-5 1-452).
T1 sequence: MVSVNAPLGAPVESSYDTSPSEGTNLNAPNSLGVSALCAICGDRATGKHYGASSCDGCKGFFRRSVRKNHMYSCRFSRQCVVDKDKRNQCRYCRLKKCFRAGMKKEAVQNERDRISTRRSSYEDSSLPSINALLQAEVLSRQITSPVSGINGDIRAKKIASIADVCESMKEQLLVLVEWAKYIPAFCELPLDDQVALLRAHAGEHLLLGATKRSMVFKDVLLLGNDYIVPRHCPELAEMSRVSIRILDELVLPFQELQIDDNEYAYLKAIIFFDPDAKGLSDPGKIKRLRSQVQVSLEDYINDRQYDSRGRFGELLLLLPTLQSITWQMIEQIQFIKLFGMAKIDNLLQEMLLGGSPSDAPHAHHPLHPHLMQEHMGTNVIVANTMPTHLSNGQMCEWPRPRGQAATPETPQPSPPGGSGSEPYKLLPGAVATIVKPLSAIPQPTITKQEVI
Description: protein-binding microarray; COS-7 nuclear extract on double-stranded Agilent 4x180k PBM; binding buffer, salt, pH and temperature not given in the material; high values mean tight binding. The settings on record: chain copies: 2; label: 3' end of strand 1 on the slide; dsDNA, one strand shown. An outline of the steps: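 A custom Agilent SurePrint G3 4x180k array, spotted in quadruplicate with ~44,000 test sequences as ~60-nt oligonucleotides made double-stranded, was incubated with nuclear extracts. The extracts came from COS-7 cells transiently transfected by CaPO4 with a human HNF4α isoform expression vector. Bound HNF4α was imaged on an Agilent G2565CA scanner at 2-µm resolution, and the binding signal was taken as Agilent software's background-corrected, normalized gProcessedSignal.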
In the case of “ACCTCTTATCAAGCGTGCACCCCAGGTACGGCCTAGGGAGATTAGAGTATCGGTCGA”, the binding signal stood at 1.3 log2 normalized intensity.
As for “ACTTTGGAACTCAGTTAATGTACAGAGTATGCCTAGGGAGATTAGAGTATCGGTCGA”, the figure is 0.96 log2 normalized intensity; as for “AAATCCCCGCCTTTGACACAGGCGACCTTCGCCTAGGGAGATTAGAGTATCGGTCGA”, 4.58 log2 normalized intensity.
As for “TCCACAGTCAAGGCCAAAGGTTAAAAATAAGCCTAGGGAGATTAGAGTATCGGTCGA”, the figure is 4.8 log2 normalized intensity; as for “CTGCTGCCCAAAGGTCACCTCTTCAGATAGGCCTAGGGAGATTAGAGTATCGGTCGA”, 3.89 log2 normalized intensity.
As for “GTCAAATCACTGAAGCGACCCCTCGAGGCAGCCTAGGGAGATTAGAGTATCGGTCGA”, the figure is 1.82 log2 normalized intensity; as for “ATCCTGCCTCCATTAATTAACCTTTGAGCTGCCTAGGGAGATTAGAGTATCGGTCGA”, 6.76 log2 normalized intensity.
“ACACTTGCCCTTTGCCCTCACTGGTAGAAGGCCTAGGGAGATTAGAGTATCGGTCGA”: the binding signal was found to be 5.8 log2 normalized intensity.
For the sequence “ATGTGGTCAAAACTTTGTTTGAGTTCCAAAGCCTAGGGAGATTAGAGTATCGGTCGA”, the binding signal was 1.01 log2 normalized intensity.
Turning to “CTCCTGTTTGTATTCCTTGTCCTTGACCCTGCCTAGGGAGATTAGAGTATCGGTCGA”, the binding signal stood at 4.96 log2 normalized intensity.
As for “GACCTTGTTTTCAATGACTACCTGTTACCCGCCTAGGGAGATTAGAGTATCGGTCGA”, the binding signal was 1.81 log2 normalized intensity.
As to “TTCCGCGGACGTGTTCCCACAGTGCCCTCTGCCTAGGGAGATTAGAGTATCGGTCGA”, the binding signal came to 3.77 log2 normalized intensity.
The value for “GAGTGACCTGGTATTGCAAGTATTTCACCCGCCTAGGGAGATTAGAGTATCGGTCGA” was 1.59 log2 normalized intensity; that for “AGTGCGATGATCATGGCTCACTGCACCTTGGCCTAGGGAGATTAGAGTATCGGTCGA” was 0.737 log2 normalized intensity.
The value for “TGCAAGTTACCTTGGGGTCAAAGTACATCCGCCTAGGGAGATTAGAGTATCGGTCGA” was 9.54 log2 normalized intensity; that for “TGGGCCCACAGATGATCAAAGGTCAGTCTTGCCTAGGGAGATTAGAGTATCGGTCGA” was 7.25 log2 normalized intensity.
As for “GTTTCTCAAGTGATCGAAGGTCAACTTATCGCCTAGGGAGATTAGAGTATCGGTCGA”, the figure is 4.63 log2 normalized intensity; as for “CAACTGACATCTGGAAATGTTTGTAGGGACGCCTAGGGAGATTAGAGTATCGGTCGA”, 0.67 log2 normalized intensity.
As to “ACACAGTACTTTGTACATGGGAATAGACATGCCTAGGGAGATTAGAGTATCGGTCGA”, the binding signal amounted to 0.975 log2 normalized intensity.
As for “GGGCCCAGGGTTCTCTGTGACCTTTGGAAGGCCTAGGGAGATTAGAGTATCGGTCGA”, the figure is 9.36 log2 normalized intensity; as for “TGATCTTTGAAACATAACAGCAACAACACAGCCTAGGGAGATTAGAGTATCGGTCGA”, 0.241 log2 normalized intensity.
The value for “CACTATCACCAGGATGGGCCATGACCTTTAGCCTAGGGAGATTAGAGTATCGGTCGA” was 4.97 log2 normalized intensity; that for “AGTTTGGTTTAAAGTTCAAGTCATAACTGGGCCTAGGGAGATTAGAGTATCGGTCGA” was 2.53 log2 normalized intensity; that for “GAATTCCATCCCAGGTCCACAGTGCACATTGCCTAGGGAGATTAGAGTATCGGTCGA” was 2.26 log2 normalized intensity.
For “TCTGGTGCCAAGGAGCCTCTGCAACCTTTGGCCTAGGGAGATTAGAGTATCGGTCGA”, the binding signal worked out at 3.43 log2 normalized intensity.
As to “ACAGCAGTGGACTTTGACCTTGGCACTGAAGCCTAGGGAGATTAGAGTATCGGTCGA”, the binding signal turned out to be 9.68 log2 normalized intensity.
Take “TCACCTACTGACCTTTCTCCCTTTTCACAGGCCTAGGGAGATTAGAGTATCGGTCGA”: the binding signal turned out to be 3.5 log2 normalized intensity.
The value for “TTGACCTTTATACCTGTACGTTACTCTGTAGCCTAGGGAGATTAGAGTATCGGTCGA” was 4.37 log2 normalized intensity; that for “AATTCTTAAGCCAAAGTCCAAGTTGGTGAGGCCTAGGGAGATTAGAGTATCGGTCGA” was 3.81 log2 normalized intensity.
The value for “AGCTGACGCCCCACCCCCTCCACCCCTGCCGCCTAGGGAGATTAGAGTATCGGTCGA” was 6.68 log2 normalized intensity; that for “GTTGGGCAGAAGGTGTTTCAGATGGACCAAGCCTAGGGAGATTAGAGTATCGGTCGA” was 1.98 log2 normalized intensity; that for “CTTTGTAGCACTTTGGACCTCCACTTTGGAGCCTAGGGAGATTAGAGTATCGGTCGA” was 3.36 log2 normalized intensity.
The value for “GGCCAGGTGGGCTGCTCCCAGTGCCCTTTGGCCTAGGGAGATTAGAGTATCGGTCGA” was 4.47 log2 normalized intensity; that for “TGACTACCAGGTTCTGTACTTTGGAACCTGGCCTAGGGAGATTAGAGTATCGGTCGA” was 7.01 log2 normalized intensity.
Consider “TAAGATACGAAGGGTTTAAAGGGCAGAAGAGCCTAGGGAGATTAGAGTATCGGTCGA”, for which the binding signal was 2.39 log2 normalized intensity.
The value for “CTGGTGTAGTGGGGAGGGCATGGACTTTGGGCCTAGGGAGATTAGAGTATCGGTCGA” was 6.38 log2 normalized intensity; that for “GTAAGCACAAAGTACAGCTTTTTGTTTGTGGCCTAGGGAGATTAGAGTATCGGTCGA” was 2.02 log2 normalized intensity; that for “ATGTACATGGACTTTGAACCAAGATATGCTGCCTAGGGAGATTAGAGTATCGGTCGA” was 7.68 log2 normalized intensity.
On to “GTGAACTTTGCCCTCTCTTTCTGGAACCTAGCCTAGGGAGATTAGAGTATCGGTCGA”, for which the binding signal is 5.67 log2 normalized intensity.
Consider “AGTTATATCTTACCTCCTTCTCCCCCATGCGCCTAGGGAGATTAGAGTATCGGTCGA”, for which the binding signal came to 4.73 log2 normalized intensity.
As to “TTTATTAGGGGTCAGCAAAGAACTCCCCAGGCCTAGGGAGATTAGAGTATCGGTCGA”, the binding signal worked out at 2.41 log2 normalized intensity.
As for “CTTGGACTTTAACCTTTAGATTACTAGGAAGCCTAGGGAGATTAGAGTATCGGTCGA”, the figure is 6.61 log2 normalized intensity.
In the case of “GTGAGTGTGTTGGCAAGAGATCTGCAGGGTGCCTAGGGAGATTAGAGTATCGGTCGA”, the binding signal came out at 1.02 log2 normalized intensity.
The value for “AATGCACTGGTGACTTTAAGTTGACTCCAAGCCTAGGGAGATTAGAGTATCGGTCGA” was -0.366 log2 normalized intensity; that for “TCTCTGGCTTGATCCCTGAACTTTGCTCCCGCCTAGGGAGATTAGAGTATCGGTCGA” was 8.76 log2 normalized intensity; that for “TCTTATGTCCCTCCTGACCTTTGGACTTGAGCCTAGGGAGATTAGAGTATCGGTCGA” was 10.6 log2 normalized intensity.
As for “ACCGTAAATGCATTATTGCACTGTGCTTTGGCCTAGGGAGATTAGAGTATCGGTCGA”, the binding signal worked out at 1.3 log2 normalized intensity.

The values are drawn from publication PMC10726135, “HNF4α isoforms regulate the circadian balance between carbohydrate and lipid metabolism in the liver”.
